High-throughput results from PubChem.
PLK1 PBD block – inhibitors of human PLK1 polo-box domain binding; P53350; Plk1 PBD binding of FITC phosphopeptide, fluorescence polarization; Potency, µM, inactives show max response, negative = inhibition, actives largely listed as inhibitors; 2.8% of 360,000 active; also: potency is read from the fitted curve at half-maximal effect; series mostly up to about 57 µM; % is scaled to controls: 0 for no effect and ±100 for the full control effect; nearly all actives have a fitted effect of over 65% in size
HP1b binding inh – inhibitors of HP1-beta chromodomain binding to methylated histone tails. P83916. 0.56% of 390,000 active. Potency, µM (series often up to 114 µM), for the others: at the highest dose activity change, negative = inhibition, most hits filed as inhibitors. AlphaScreen HP1-beta / biotin-H3K9me3 peptide binding. AID 540317; also: potency is read from the fitted curve at half-maximal effect; nearly all actives have a fitted effect of over 70% in size
Target sequence (P83916 whole entry, looked up): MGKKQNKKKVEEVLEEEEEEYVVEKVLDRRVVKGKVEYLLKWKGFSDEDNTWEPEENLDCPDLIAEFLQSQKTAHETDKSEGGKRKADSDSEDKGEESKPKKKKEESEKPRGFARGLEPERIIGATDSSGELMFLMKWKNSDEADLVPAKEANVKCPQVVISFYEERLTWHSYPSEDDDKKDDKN
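Compound inhibition of the preformed complex between 50 nM HP1-beta and 50 nM biotinylated H3K9me3 peptide was read by AlphaScreen. Buffer was PBS pH 7.4 with 0.01% Tween-20. Incubations ran 30 min at room temperature, with 10 ug/mL donor/acceptor beads.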
G9a block – G9a (human) methyltransferase inhibition; Q96KQ7; G9a H3K9 monomethylation, AlphaScreen, 2 h; Potency, µM (titrated, usually from 102 µM), for the others: at the highest dose activity, negative = inhibition, most hits filed as inhibitors; 8.8% of 350,000 active; also: potency is read from the fitted curve at half-maximal effect; % is scaled to controls: 0 for no effect and ±100 for the full control effect; nearly all actives have a fitted effect of over 75% in size
Target sequence (Q96KQ7 913-1193 limits assumed): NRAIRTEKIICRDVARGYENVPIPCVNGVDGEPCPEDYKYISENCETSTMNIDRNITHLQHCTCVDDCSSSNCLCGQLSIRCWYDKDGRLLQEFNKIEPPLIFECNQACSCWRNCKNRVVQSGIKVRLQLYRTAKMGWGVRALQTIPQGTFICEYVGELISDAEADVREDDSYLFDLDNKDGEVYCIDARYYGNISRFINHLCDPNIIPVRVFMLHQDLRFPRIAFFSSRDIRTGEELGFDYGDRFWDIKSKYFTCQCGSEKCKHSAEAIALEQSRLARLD
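Chemiluminescent proximity detection of H3K9 monomethylation, read after 10 min bead incubation in the dark. Reaction: 20 nM G9a, 500 nM biotin-H3K9 peptide, 20 uM SAM cofactor, 2 h, room temperature, following 15 min enzyme-compound preincubation.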
JMJD2A Tudor – blocks the human JMJD2A Tudor domain. Potency, µM (titrated, usually from 114 µM), for inactives: at the highest dose activity change, negative = inhibition, actives largely listed as inhibitors. 4.4% of 390,000 active. AlphaScreen JMJD2A-Tudor / H3K4me3 peptide binding. AID 504339; also: potency is read from the fitted curve at half-maximal effect; % is scaled to controls: 0 for no effect and ±100 for the full control effect; nearly all actives have a fitted effect of over 50% in size
PI5P4K alpha inh – PI5P4K alpha (human) kinase inhibition; P48426; PI5P4Kalpha enzyme, ADP-Glo luminescence, 60 min; active compounds read low; max response, %; 1.2% of 330,000 active; active = max response of -50% or lower; inconclusive = between -30% and -50%; inactive = -30% or higher; also: value at the top dose of about 77 µM; % is scaled to controls: 0 for no effect and ±100 for the full control effect
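Reactions run in 0.038 M HEPES pH 7.4, 0.28 mM EGTA, 0.1% CHAPS and 5% DMSO, with PI5P4Kalpha, substrate, compound and 5 microM ATP final, one hour at room temperature. Readout is ADP-Glo luminescence.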
BAZ2B block – blocks human BAZ2B; Q9UIF8; AlphaScreen BAZ2B-H3K14Ac peptide displacement; Potency, µM (titrated, usually from 114 µM), inactives show top-dose activity change, negative = inhibition, hits mostly inhibitors; 4.4% of 360,000 active; AID 504333; also: potency is read from the fitted curve at half-maximal effect; % is scaled to controls: 0 for no effect and ±100 for the full control effect; nearly all actives have a fitted effect of over 60% in size
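In this displacement format the biotinylated H3(5-23) peptide acetylated at Lys14 serves as ligand at 50 nM, with BAZ2B at 50 nM in PBS pH 7.4 containing 0.01% Tween-20. Donor and acceptor beads are 10 ug/mL final.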
An asterisk follows results filed as active; [ ] = dose if it differs, or a comment. Rows were chosen to be rich in hits. Some 12% of all compounds tested hit in one or more screens of this group. Unless noted, calls follow the shape of the dose curve; as a rule, active = well fitted curve in the direction sought with a large enough effect; inconclusive = small, poorly fitted or top-dose-only effect, or another doubt; inactive = no such curve, though single readings can be large; an effect the other way counts as inactive or inconclusive.

How did COc1cccc(/C=C2/SC(=S)N(CC(=O)Nc3nnc(C)s3)C2=O)c1 do in these assays?
PLK1 PBD block: 1.0%; HP1b binding inh: 35.1%; G9a block: -6.5%; JMJD2A Tudor: -18.4%; PI5P4K alpha inh: -27.3; BAZ2B block: -6.1%

What do the screens show for `Cc1cccc(C2C3=C(Nc4[nH]n(-c5ccccc5)c(=O)c42)c2ccccc2C3=O)c1` (configuration not stated)?
PLK1 PBD block: inconclusive; HP1b binding inh: inconclusive; G9a block: 20µM*; JMJD2A Tudor: 35.5µM*; PI5P4K alpha inh: inconclusive; BAZ2B block: 31.6µM*

How did COc1ccc(/C=C2\C(=O)ON=C2c2cccc([N+](=O)[O-])c2)cc1 do in these assays?
G9a block: 17.8µM*; BAZ2B block: inconclusive

Results for COc1ccc(-c2n[nH]c(=S)n2/N=C/c2cccn2C)cc1 ?
PLK1 PBD block: -13.0%; HP1b binding inh: inconclusive; G9a block: 1.12µM*; JMJD2A Tudor: 6.31µM*; PI5P4K alpha inh: -3.8; BAZ2B block: -35.3%

How did COc1ccc(-c2nc(SC(C)C(=O)NC3CC3)n[nH]2)cc1 (configuration not stated) do in these assays?
PLK1 PBD block: 1.2%; HP1b binding inh: 23.4%; G9a block: -3.9%; JMJD2A Tudor: 1.4%; PI5P4K alpha inh: -3.1; BAZ2B block: -4.6%

What do the screens show for `CC1CCN(C(=O)CCc2ccc(Oc3cc([N+](=O)[O-])cc([N+](=O)[O-])c3)cc2)CC1`?
PLK1 PBD block: -13.6%; HP1b binding inh: 44.7µM*; G9a block: inconclusive; JMJD2A Tudor: 12.6µM*; PI5P4K alpha inh: 0.5; BAZ2B block: 28.2µM*

How did Cc1nc2cc(-c3cccs3)nn2c(NCC(C)(C)CN(C)C)c1C do in these assays?
PLK1 PBD block: -2.3%; HP1b binding inh: 36.2%; G9a block: 50.1µM*; JMJD2A Tudor: -12.4%; PI5P4K alpha inh: 1.8; BAZ2B block: -22.7%

What do the screens show for `COC(=O)CSC1=C(C#N)C(c2ccccc2)CC(=O)N1` (configuration not stated)?
PLK1 PBD block: -7.8%; HP1b binding inh: 31.4%; G9a block: -9.0%[12.7 µM]; JMJD2A Tudor: -11.0%; BAZ2B block: 5.0%

Results for CCCC(=O)NC(c1ccco1)c1cc([N+](=O)[O-])c2cccnc2c1O (configuration not stated) ?
PLK1 PBD block: inconclusive; HP1b binding inh: 54.0%; G9a block: 28.2µM*; JMJD2A Tudor: -19.5%[11.4 µM]; PI5P4K alpha inh: -22.8; BAZ2B block: 7.94µM*

What do the screens show for `CCOC(=O)C1=C(C)OC(N)=C(C#N)C1c1cc(C)sc1C` (configuration not stated)?
PLK1 PBD block: -13.2%; HP1b binding inh: 29.2%; JMJD2A Tudor: -11.1%; PI5P4K alpha inh: 7.6; BAZ2B block: -26.3%

What do the screens show for `Cc1ccc([C@@H]2CC=C(C(=O)O)[C@H](c3cccc(F)c3)N2S(=O)(=O)c2ccccc2C)cc1`?
PLK1 PBD block: -29.0%; HP1b binding inh: 2.1%; JMJD2A Tudor: -21.9%; PI5P4K alpha inh: 11.0

Results for COc1ccccc1CN1CCCCCC1 ?
PLK1 PBD block: -6.5%; HP1b binding inh: inconclusive; G9a block: 39.8µM*; JMJD2A Tudor: 1.26µM*; PI5P4K alpha inh: 5.1; BAZ2B block: inconclusive

Results for O=C(CSc1ccsc1[N+](=O)[O-])Nc1cccc(F)c1 ?
PLK1 PBD block: inconclusive; HP1b binding inh: inconclusive; G9a block: 50.1µM*; JMJD2A Tudor: 44.7µM*; PI5P4K alpha inh: -77.2*; BAZ2B block: 35.5µM*

What do the screens show for `Cc1ccc(NC(=O)c2ccc(N(Cc3ccccc3)S(C)(=O)=O)cc2)cc1`?
HP1b binding inh: 17.7%; G9a block: inconclusive; JMJD2A Tudor: -12.1%; BAZ2B block: -10.7%

What do the screens show for `O=C(Nc1ccc2ccccc2n1)c1ccccc1Cl`?
PLK1 PBD block: -10.5%; HP1b binding inh: 30.9%; G9a block: -8.5%[2.33 µM]; JMJD2A Tudor: 3.2%; PI5P4K alpha inh: 3.9; BAZ2B block: 0.1%

What do the screens show for `CCCCC(=O)NC(c1ccc(Cl)cc1Cl)c1ccc2cccnc2c1O` (configuration not stated)?
PLK1 PBD block: 3.36µM*; HP1b binding inh: 27.8%; JMJD2A Tudor: inconclusive; PI5P4K alpha inh: inconclusive; BAZ2B block: inconclusive

Results for O=C(Nc1ccc(-n2nncc2-c2ccco2)cc1)c1ccc(F)cc1 ?
PLK1 PBD block: -17.2%; HP1b binding inh: inconclusive; G9a block: 50.1µM*; JMJD2A Tudor: inconclusive; BAZ2B block: inconclusive

How did O=C(c1ccccc1)c1cc2c(cc1[N+](=O)[O-])OCCO2 do in these assays?
PLK1 PBD block: 5.3%; HP1b binding inh: 15.3%; G9a block: inconclusive; JMJD2A Tudor: -8.2%; PI5P4K alpha inh: 0.5; BAZ2B block: inconclusive

How did CN(CCCC(=O)NCc1ccc2c(c1)OCO2)S(=O)(=O)c1ccc([N+](=O)[O-])cc1 do in these assays?
PLK1 PBD block: -13.4%; HP1b binding inh: -6.3%; JMJD2A Tudor: -20.0%; PI5P4K alpha inh: -7.7; BAZ2B block: inconclusive

What do the screens show for `COc1ccc(-n2c(SCC(=O)Nc3cc(C(=O)O)ccc3C)nc3ccccc3c2=O)cc1Cl`?
PLK1 PBD block: -6.3%; HP1b binding inh: 34.8%; G9a block: -5.2%; JMJD2A Tudor: -13.6%; PI5P4K alpha inh: -63.9*; BAZ2B block: -2.4%

How did CC(C)[C@H]1c2ccc(F)cc2CC[C@@]1(CCN(C)CCCc1nc2ccccc2[nH]1)OC(=O)C1CC1 do in these assays?
G9a block: 12.6µM*

What do the screens show for `O=C(Nc1cccc(-c2ccc(N3CCCCC3)nn2)c1)C(F)(F)F`?
PLK1 PBD block: -8.5%; HP1b binding inh: 40.4%; G9a block: 11.6%; JMJD2A Tudor: -1.0%; PI5P4K alpha inh: 1.5; BAZ2B block: 22.8%

What do the screens show for `CC(C)Nc1nc2ccccc2c(=O)[nH]1`?
PLK1 PBD block: 21.2µM*; HP1b binding inh: -8.5%; JMJD2A Tudor: inconclusive; PI5P4K alpha inh: -4.8; BAZ2B block: 5.9%

How did Cc1cc(C)cc(N2C(=O)CSC23C(=O)N(Cc2c(F)cccc2Cl)c2ccccc23)c1 (configuration not stated) do in these assays?
HP1b binding inh: 24.4%; G9a block: inconclusive; JMJD2A Tudor: -29.1%; BAZ2B block: -2.1%[57.1 µM]

Results for CCOc1ccc(-c2nnc(N)s2)cc1 ?
PLK1 PBD block: -0.9%; HP1b binding inh: 20.8%; G9a block: 12.1%[59 µM]; JMJD2A Tudor: -8.8%; BAZ2B block: 7.8%

How did CC(C)(C)C1CCC(C(=O)OCC(=O)Nc2ccc3[nH]c(=O)[nH]c3c2)CC1 (configuration not stated) do in these assays?
PLK1 PBD block: 2.4%; HP1b binding inh: 15.6%; G9a block: 44.7µM*; JMJD2A Tudor: -2.8%; PI5P4K alpha inh: -1.2; BAZ2B block: -1.7%
